This is one part of the list. Calls of active or inactive are those of the source.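 The calls were made as follows: active = calcium signal rise, corrected for plate position, at least 3 library SD high, with starting brightness within 5 such deviations; inactive = the rest.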

Chain of Mas-related G-protein coupled receptor member X1 (Homo sapiens) (Q96LB2 whole entry, looked up): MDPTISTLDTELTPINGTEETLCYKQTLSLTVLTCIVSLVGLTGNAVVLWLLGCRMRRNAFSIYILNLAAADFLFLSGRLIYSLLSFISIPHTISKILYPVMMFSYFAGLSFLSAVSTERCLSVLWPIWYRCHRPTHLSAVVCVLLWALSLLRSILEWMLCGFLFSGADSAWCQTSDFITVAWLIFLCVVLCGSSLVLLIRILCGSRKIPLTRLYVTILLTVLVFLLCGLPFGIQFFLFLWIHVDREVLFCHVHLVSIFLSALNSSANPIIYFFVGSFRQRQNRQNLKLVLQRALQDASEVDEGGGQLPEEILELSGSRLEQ

The assay concerns the target Mas-related G-protein coupled receptor member X1 (Homo sapiens) (UniProt Q96LB2). Briefly: MrgX1 receptor agonists, duplicate retest, confirmation, HEK293 cells, Fluo-4 calcium flux (AID 602412). As to conditions: MrgX1-HEK293, Fluo-4 calcium fluorescence, FDSS, at 10 µM; active compounds read high.
On to `O=C1Cc2ccccc2Sc2ccc(Cl)cc21`, for which the activation was 104% (active). As to `CCCc1cc(=S)n2c([nH]c3ccccc32)c1C#N`, the activation was 266% (active).

For the molecule `CCCCC(=O)NNC(=S)NC(=O)C(c1ccccc1)c1ccccc1`, the outcome was inactive. The same measure, in the same setting: the result for `CCN(CC)c1ccc2oc(=O)c(C)nc2c1` reads “inactive”. With `COc1ccc(C(=O)NC(=S)NNC(=O)c2c(-c3ccccc3)noc2C)cc1`, the activation was 506% (active). In the case of `Cc1onc(-c2ccccc2)c1C(=O)NNC(=S)NC(=O)c1ccc(F)cc1`, the activation was 636% (active).

On to `CCCc1nc2c(c(=O)c3ccccc3n2C)c(=O)n1C1CCCCCC1`, for which the activation is 149% (active). The same measure, in the same setting: as for `CC(C)(C)Nc1c(-c2cccs2)nc2ccccn12`, the figure is 181% (active); as for `COc1ccc2c(c1)OC(O)(C(F)(F)C(F)F)CC2=O` (centres undefined), 373% (active); as for `CC(Oc1ccc2ccccc2c1)C(=O)NNC(=S)NC(=O)c1ccco1` (centres undefined), 265% (active). On the same count and under the same terms, as for `Cc1ccc(NC2(C#N)C(=O)Nc3ccccc32)cc1` (centres undefined), the figure is 191% (active).

`CC(=O)OC(C)C[N+](C)(C)C` (centres undefined): the activation was 483% (active). Turning to `O=C(CCN1CCc2ccccc2C(O)(c2ccccc2)C1)c1ccc2c(c1)OCCO2` (centres undefined), the activation was 192% (active). Still for that read-out and setting: as for `COc1ccc(C(=O)NNC(=S)NC(=O)c2ccccc2)cc1`, the figure is 570% (active). For `COC(=O)c1ccc(COC(=O)C2CCN(S(=O)(=O)c3c(Cl)cccc3Cl)CC2)o1`, the result was inactive. As to `CCCc1[nH]nc2c1C(c1ccc(Br)s1)C(C#N)=C(N)O2` (centres undefined), the activation is 141% (active). With `COc1ccc(Nc2nc(-c3cccnc3)nc3ccccc23)cn1`, the activation was 127% (active). Still for that read-out and setting: the result for `N=C(N)SCc1cccc2ccccc12` reads 199% (active); that for `CCOC(=O)c1[nH]c2ccc(C)cc2c1N=C(C)N(C)C`, 185% (active); that for `COc1ccc(C(=O)NC(=S)NNC(=O)CCc2ccccc2)cc1`, 595% (active). The same measure, in the same setting: as for `Cc1cc2oc3ccc(NCCC4CCCN4C)cc3c(=O)c2cc1C` (centres undefined), the figure is 311% (active); as for `Cc1ccnc(-n2sc3ccccc3c2=O)n1`, 170% (active). As to `COc1ccc(OC)c(C(=O)c2ccc(Cl)cc2)c1`, the result was inactive. `COc1ccccc1N(CC(=O)N1CCCCC1)S(=O)(=O)c1ccccc1`: the activation is 356% (active). Regarding `CC1(C(=O)O)CCC(C(=O)Nc2ccc(Cl)c(Cl)c2)C1(C)C` (centres undefined), the activation was 149% (active). Turning to `Cc1c(C)c2c(OCC(=O)N[C@@H](C(=O)O)c3ccccc3)cc3c(c2oc1=O)CCC(C)(C)O3`, the result was inactive.

Take `O=C(Nc1ccccc1)c1nnsc1S(=O)(=O)c1ccc(Cl)cc1`: the activation is 210% (active). The same measure, in the same setting: as for `Fc1ccc2[nH]c3c(N4CCSCC4)ncnc3c2c1`, the figure is 252% (active); as for `O=C1C(=O)N(CC2COc3ccccc3O2)c2ccccc21` (centres undefined), 226% (active). Regarding `CC(C)CC(=O)NC(=S)NNC(=O)c1cccc([N+](=O)[O-])c1`, the activation is 268% (active). For `Cc1ccc(-n2[nH]c(C)c(/C=N/N3C(=O)c4cccc5cccc(c45)C3=O)c2=O)cc1`, the activation was 601% (active).

As for `Cc1nc(C)c(-c2csc(NCCc3ccccc3)n2)s1`, the activation was 170% (active). Consider `OCc1ccc(OCCCOc2cccc3cccnc23)cc1`, for which the outcome was inactive. `CC1CCCCN1S(=O)(=O)c1ccc(C(=O)Nc2nnc(-c3cccs3)o2)cc1` (centres undefined): the activation was 88.3% (active). The same measure, in the same setting: as for `O=C(Nc1nnc(-c2ccccc2)o1)c1cc(-c2cccs2)nc2ccccc12`, the figure is 141% (active). With `COC(=O)c1ccc(C2C3=C(Nc4nnnn42)c2ccccc2OC3)cc1` (centres undefined), the outcome was inactive. With `Cc1[nH][nH]c(=O)c1C(c1ccc(-c2ccc(Cl)cc2)o1)c1c(C)[nH][nH]c1=O`, the activation is 187% (active). On the same count and under the same terms, the result for `O=C(CC(O)(C(F)(F)F)C(F)(F)F)Nc1ccc(Cl)c(Cl)c1` reads 242% (active); that for `O=c1c2cc(Br)ccc2nc(-c2cccc(Cl)c2)n1O`, 415% (active).

The record behind these values is PubChem BioAssay AID602412 (Johns Hopkins Ion Channel Center, 2012).
